Source: PubChem BioAssay AID1347076 (National Center for Advancing Translational Sciences (NCATS), 2019)
Out of some 400,000 compounds screened, about 13,000 (3.2%) were called active. Roughly 18% stayed inconclusive and do not appear here. The sample holds actives, similar compounds and a random draw of the others, so the mix is not that of the screen. Unmarked numbers belong to inactive results. The call rests on the fitted dose curve; in most records, active means well fitted cell-killing curve with a large enough effect; inconclusive means small, poorly fitted or top-dose-only effect, or effect the other way; inactive means flat fitted curve, though single readings scatter.
On the % scale 0 is the no-effect control and ±100 the full control effect; potency means the concentration at half of the fitted maximal effect.

Assay: qHTS assay for MDR1-selective chemotherapeutics: Primary screen using the drug-selected MDR subline cells KB-V1; further: nearly all actives have a fitted effect of over 60% in size
Details: KB-V1 MDR cells viability, CellTiter-Glo, 72 h; series mostly up to 46.1 µM; activity change, negative = cytotoxicity: at the top concentration
In short: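 KB-V1 MDR subline cells in DMEM (phenol-red free, 10% FBS) exposed to compounds in qHTS concentration series for 72 h at 37 degrees C. Viability read by CellTiter-Glo luminescence; concentration-effect curves fitted after normalization and correction.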
With `CCc1ccccc1OCC(=O)Nc1nnc(C2CC2)s1` the “activity change, negative = cytotoxicity” value was -5.12%. For `CCOC(=O)Cn1c(SC)nc2sc3c(c2c1=O)CC(C)(C)OC3`, the “activity change, negative = cytotoxicity” value was 0%. In the case of `Cc1nc2c(OCC(=O)C(C)(C)C)cccn2c1N(C)Cc1cccs1`, the “activity change, negative = cytotoxicity” value is reported as -14.1%. In the case of `O=C(CCC1CCCN(C(=O)Cc2ccc(F)cc2)C1)N1CCN(c2ccccn2)CC1` (centres undefined), the Potency is reported as 16.4 µM (active). In the case of `CCc1nc2ccc(C(=O)NC3CCN(Cc4ccccc4)CC3)cn2c1N(C)CCN1CCOCC1`, the “activity change, negative = cytotoxicity” value is reported as -0.0663%. With `O=C(CSc1ccccc1)Nc1cc(Cl)ccc1Oc1ccccc1` the Potency was 18.4 µM (active). In the case of `Cc1ccc(O)c(NC(=O)c2cc(-c3ccc(F)cc3)no2)c1`, the “activity change, negative = cytotoxicity” value is reported as 0%. With `COc1ccc(CCNc2nc(C)cc(C)n2)cc1OC` the “activity change, negative = cytotoxicity” value was 6.88%. For `Cc1ccc(CC2CC(=O)N(c3nc(C)cc(C)n3)C2=O)cc1` (centres undefined), the Potency was “inactive”. With `O=C1CC(c2ccc(F)cc2F)c2cc3c(cc2N1)OCO3` (centres undefined) the “activity change, negative = cytotoxicity” value was 0%. In the case of `CCCCCCN1C[C@H](O)[C@@H](n2cc(C3CC3)nn2)C[C@@H]1c1ccc(Cl)cc1`, the “activity change, negative = cytotoxicity” value is reported as 0%. With `CNC(=O)NC(=O)C(OC(=O)c1cccc(S(=O)(=O)N2CCCCC2)c1)c1ccccc1` (centres undefined) the Potency was 23.1 µM (active). In the case of `Cc1ccccc1N1CCN(CCCOc2ccc3c(C)cc(=O)oc3c2)CC1`, the Potency is reported as 11.2 µM (active). With `CC1=NN(C(=O)c2ccc(Br)cc2)C(O)(c2ccccc2)C1` (centres undefined) the “activity change, negative = cytotoxicity” value was 9.29%. With `Oc1ccccc1-c1nc(/C=C/c2ccc(F)cc2)no1` the “activity change, negative = cytotoxicity” value was 1.77%. In the case of `Cc1ccc(Nc2c(-c3ccc(C)cc3)nc3cnccn23)cc1`, the “activity change, negative = cytotoxicity” value is reported as 9.35%. In the case of `Cc1nn(-c2ccc(F)cc2)c(-n2cccc2)c1C(=O)N1CCN(c2ccccc2)CC1`, the Potency is reported as 20.6 µM (active). For `CN(C)c1cccc2ccccc12`, the “activity change, negative = cytotoxicity” value was 12.3%. In the case of `CCOC(=O)N1C(=O)C[C@](Sc2ccc(C)cc2)(C(=O)OC)[C@H]1c1ccccc1`, the “activity change, negative = cytotoxicity” value is reported as 0%. With `CCN(CC)C(=O)C1=C(C)N(Cc2ccccc2)C(=O)C(CC(=O)NC(c2ccccc2)c2ccccc2)C1` (centres undefined) the “activity change, negative = cytotoxicity” value was 5.18%. For `CCCc1c(C)nc2scc(-c3ccc(Cl)cc3)n2c1=O`, the “activity change, negative = cytotoxicity” value was -3.42%. With `COc1ccc(CCNC(=O)COC(=O)/C=C/c2cccs2)cc1OC` the “activity change, negative = cytotoxicity” value was 0.207%. With `COC(=O)c1c(NC(=O)c2ccc(Cl)c(Cl)c2)sc2c1CCCC2` the “activity change, negative = cytotoxicity” value was 17.4%. With `COCC(=O)N(C)C[C@H]1Oc2cc(Br)ccc2S(=O)(=O)N([C@H](C)CO)C[C@H]1C` the “activity change, negative = cytotoxicity” value was 13.1%. For `CN(CC(=O)Nc1ccccc1F)S(=O)(=O)c1ccc2c(c1)c(=O)n(C)c(=O)n2C`, the “activity change, negative = cytotoxicity” value was -0.676%. In the case of `O=C(O)C1CCCN1c1nc(Cl)ccc1[N+](=O)[O-]` (centres undefined), the “activity change, negative = cytotoxicity” value is reported as 21.7%. With `COc1ccc(C(=O)c2oc3ccc(Br)cc3c2NC(C)=O)cc1` the “activity change, negative = cytotoxicity” value was -12.6%. With `C=CCn1c(SCc2csc(C)n2)nc2scc(-c3ccc(C)o3)c2c1=O` the Potency was 11.6 µM (active). In the case of `COc1cccc(NCCC(=O)c2cccc([N+](=O)[O-])c2)c1`, the “activity change, negative = cytotoxicity” value is reported as 0%. In the case of `O=C(Nc1ccccc1Br)c1cc(CN2CCCC2)on1`, the “activity change, negative = cytotoxicity” value is reported as -8.6%. In the case of `CC(C)CCn1c(CN(C)Cc2ccccc2)nc2c1c(=O)n(C)c(=O)n2C`, the Potency is reported as 9.2 µM (active). In the case of `Cc1nnc(NC(=O)C(c2ccccc2)c2ccccc2)s1`, the “activity change, negative = cytotoxicity” value is reported as -26.8%. For `O=C(CN1C(=O)NC2(CCc3ccccc32)C1=O)NC1CCCCC1` (centres undefined), the “activity change, negative = cytotoxicity” value was 0.553%. With `COc1ccc2c(c1)CCc1c(C(=O)Nc3c(C)n(C)n(-c4ccccc4)c3=O)noc1-2` the Potency was 18.4 µM (active). In the case of `Cc1ccccc1S(=O)(=O)NC(=O)C1(C)CCN1C(=O)Cc1ccc(Cl)cc1Cl` (centres undefined), the “activity change, negative = cytotoxicity” value is reported as 4.1%. In the case of `CC(=O)c1ccc(NC(=O)c2cc(-c3cccs3)on2)cc1`, the “activity change, negative = cytotoxicity” value is reported as -21.1%. In the case of `COC(=O)c1ccc(NCc2cc(O)ccc2O)cc1`, the “activity change, negative = cytotoxicity” value is reported as 2.93%. With `Cc1ccc(NC(=O)[C@H](Cc2ccccc2)NC(=O)CC[C@H]2O[C@@H](n3ccc(=O)[nH]c3=O)[C@H](O)[C@@H]2O)cc1C` the “activity change, negative = cytotoxicity” value was -15.9%. With `Cc1cc(C)cc(-n2c(SCC(=O)NCC3CCCO3)nc3c([nH]c4ccccc43)c2=O)c1` (centres undefined) the “activity change, negative = cytotoxicity” value was 3.92%. For `NC(=O)Nc1ccc(/C=C/c2ccnc3ccccc23)cc1`, the “activity change, negative = cytotoxicity” value was 39.4%. With `O=C(Nc1nc2ccccc2s1)c1ccc2c(c1)OCO2` the “activity change, negative = cytotoxicity” value was -25.4%. In the case of `Cc1c(Cl)cccc1NC(=O)Nc1ccc(C(=O)N2CCCC2)cc1`, the Potency is reported as 16.4 µM (active). In the case of `COc1ccc(S(=O)(=O)Nc2cccnc2)c(Cl)c1Cl`, the “activity change, negative = cytotoxicity” value is reported as -23.8%. In the case of `Cc1ccc(Cn2c(=O)n(-c3ccc(C)cc3)c(=O)c3c2c2cc(C)ccc2n3C)cc1`, the “activity change, negative = cytotoxicity” value is reported as 21.8%. With `Cc1nc(-c2ccc(F)cc2)c(CC(=O)Nc2cccc(S(=O)(=O)N3CCOCC3)c2)s1` the “activity change, negative = cytotoxicity” value was -8.88%. For `COc1cccc(NC(=O)C2(C)CCN2Cc2ccccc2Cl)c1` (centres undefined), the “activity change, negative = cytotoxicity” value was -11.7%. With `CC(Oc1ccc(Br)cc1)C(=O)NC1CCCCCC1` (centres undefined) the “activity change, negative = cytotoxicity” value was -11%. With `COc1cc(NC(=O)CCn2nc(C)cc2C)cc(OC)c1OC` the “activity change, negative = cytotoxicity” value was 4.5%. In the case of `CC1(C)OC(=O)C2=C(C[C@@H](C3CCCCC3)O[C@@H]2c2ccc(Cl)cc2)O1`, the “activity change, negative = cytotoxicity” value is reported as -23%.
